Experiments:
Experiment in all cases: PBM binding z-score (relative to random genomic background probes); higher = stronger binding; sequences stand for … in GC…GCGATTGACAGCGTAGAATGAAGG
[1] = system: FXR:RXRa (NR concentration 270 nM, RXRa partner concentration 90 nM)
Method in brief: (§1)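 Ligand-free nuclear receptor dimers were bound for 1 h to custom Agilent 4×180K protein-binding microarrays. Detection used antibodies against each partner (one per run). Binding z-scores rest on regression-normalized fluorescence, with random background probes as the reference.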

[2] = system: LXRa:RXRa (NR concentration 270 nM, RXRa partner concentration 90 nM)
Method in brief: as §1

[3] = system: LXRa homodimer (NR concentration 270 nM)
Method in brief: as §1

[4] = system: LXRb:RXRa (NR concentration 270 nM, RXRa partner concentration 90 nM)
Method in brief: as §1

[5] = system: LXRb homodimer (NR concentration 270 nM)
Method in brief: as §1

[6] = system: PPARa:RXRa (NR concentration 270 nM, RXRa partner concentration 90 nM)
Method in brief: as §1

[7] = system: PPARg:RXRa (NR concentration 180 nM, RXRa partner concentration 90 nM)
Method in brief: as §1

[8] = system: PPARg:RXRa 270nM:90nM, anti-RXR (NR concentration 270 nM, RXRa partner concentration 90 nM)
Method in brief: as §1

[9] = system: PPARg:RXRa 30nM:10nM, anti-RXR (NR concentration 30 nM, RXRa partner concentration 10 nM)
Method in brief: as §1

[10] = system: PPARg:RXRa 90nM:30nM, anti-RXR (NR concentration 90 nM, RXRa partner concentration 30 nM)
Method in brief: as §1

[11] = system: PPARg:RXRa DBDmut IVT, anti-RXR (DBD mutation: RXRa K156A/R161A, NR concentration 270 nM, RXRa partner concentration 90 nM)
Method in brief: as §1

[12] = system: PPARg:RXRa IVT, anti-PPARg (NR concentration 270 nM, RXRa partner concentration 90 nM)
Method in brief: as §1

[13] = system: PPARg DBDmut:RXRa IVT, anti-PPARg (DBD mutation: PPARg1 K132A/R137A, NR concentration 270 nM, RXRa partner concentration 90 nM)
Method in brief: as §1

[14] = system: PPARg DBDmut IVT, anti-PPARg (DBD mutation: PPARg1 K132A/R137A, NR concentration 270 nM)
Method in brief: as §1

[15] = system: PPARg homodimer (NR concentration 180 nM)
Method in brief: as §1

[16] = system: PXR:RXRa (NR concentration 270 nM, RXRa partner concentration 90 nM)
Method in brief: as §1

[17] = system: PXR homodimer (NR concentration 270 nM)
Method in brief: as §1

[18] = system: RARa:RXR (NR concentration 270 nM, RXRa partner concentration 90 nM)
Method in brief: as §1

[19] = system: RARa homodimer (NR concentration 270 nM)
Method in brief: as §1

[20] = system: RARb:RXRa (NR concentration 270 nM, RXRa partner concentration 90 nM)
Method in brief: as §1

Row | Sequence | PBM binding z-score [1] | PBM binding z-score [2] | PBM binding z-score [3] | PBM binding z-score [4] | PBM binding z-score [5] | PBM binding z-score [6] | PBM binding z-score [7] | PBM binding z-score [8] | PBM binding z-score [9] | PBM binding z-score [10] | PBM binding z-score [11] | PBM binding z-score [12] | PBM binding z-score [13] | PBM binding z-score [14] | PBM binding z-score [15] | PBM binding z-score [16] | PBM binding z-score [17] | PBM binding z-score [18] | PBM binding z-score [19] | PBM binding z-score [20]
1 | ATATGTAGATTAAGGGTCATTCAGGTTGGTTCGC | 3.93 | 4.24 | 3.27 | 3.96 | 1.38 | 4.74 | 6.74 | 6.77 | 6.28 | 7.43 | 1.15 | 3.34 | 1.32 | 1.38 | 3.29 | 4.89 | 2.6 | 4.45 | 2.24 | 2.88
2 | AGAACGAGGGCGATGAGTTGATAGCACGGGTGGC | -0.358 | -0.46 | -0.764 | -0.815 | -0.754 | -0.167 | 0.665 | -0.212 | -0.297 | -0.297 | 0.888 | 0.217 | -0.427 | -0.338 | -0.143 | 0.367 | 1.89 | -0.627 | -0.34 | 0.39
3 | TCATACAGGTAAATGCTAGGTGAAAGTCCGATCT | 0.695 | 0.892 | 0.122 | 0.729 | 0.432 | 1.07 | 0.609 | 2.04 | 3.75 | 2.83 | 2.68 | 1.46 | 0.656 | 0.391 | 0.443 | 0.585 | 0.0342 | 0.804 | 0.732 | 0.542
4 | ACTATAAGTTGAGACGAGGGCAACCGATAGGTTG | 1.18 | 0.684 | -0.161 | 0.115 | -0.00417 | 0.691 | 1.01 | 0.487 | 0.313 | 0.578 | 0.251 | 0.388 | 0.373 | -0.377 | 0.181 | 3.22 | 0.715 | 1.53 | 0.18 | 1.53
5 | TCGAGTAGGTTAGGGGCATTCTGAATGGCGTCGA | 0.16 | 0.0463 | -0.301 | 0.694 | -0.421 | 1.08 | 0.543 | 2.02 | 1.09 | 1.41 | 2.23 | 1.58 | -0.74 | -0.137 | 0.496 | 0.244 | 0.106 | 0.337 | -0.415 | 0.807
6 | GCATATTGGTAATACAAGGTGAAAGTCCGATTGT | 0.142 | -0.00547 | 0.127 | 0.0375 | -0.19 | 0.519 | 0.364 | 0.443 | 0.33 | 0.00917 | 0.078 | 0.938 | 1.13 | 0.842 | 0.326 | 0.0953 | 0.0473 | 0.645 | -0.0157 | 0.266
7 | CCTATTGGGCCATTCAGAGGTCATTGATCATATG | 3 | 4.68 | 6.08 | 4.04 | 0.58 | 3.65 | 1.17 | 2.6 | 0.568 | 1.77 | 2.6 | 2.48 | 0.246 | 0.228 | 1.37 | 4.71 | 2.54 | 4.7 | 0.541 | 3.28
8 | CGAACTAGGTCATTGAAAGGACAGTGAATAGTAA | 3.97 | 2.81 | 0.177 | 1.84 | 0.134 | 4.42 | 7.82 | 6.43 | 4.13 | 5.83 | 8.01 | 8.24 | 2.22 | 2.02 | 3.92 | 2.1 | 0.391 | 4.04 | 1.01 | 4.1
9 | CCGAGTAGGTTATGGGGCGTTCAGGCAACGGTGA | 0.244 | 0.548 | -0.0765 | 0.47 | -0.285 | 1.67 | 2.44 | 3.87 | 1.97 | 3.39 | 2.68 | 2.65 | -0.225 | -0.53 | 0.696 | -0.0536 | -0.251 | 0.233 | -0.0281 | 0.904
10 | CCTTGTTGGTCAAGGTCACACACGCTATAGGTAC | 4.42 | 3.87 | 2.19 | 3.91 | 0.763 | 4.27 | 3.05 | 3.47 | 1.21 | 2.69 | 2.48 | 3.71 | 1.18 | 0.66 | 2.49 | 4.23 | 1.5 | 4.45 | 1.4 | 4.3
11 | ATCTCTAGGTAACAAGTCCAGTGAAAGAGAGGAC | 0.652 | 0.256 | 0.362 | 0.148 | 0.685 | 0.632 | 1.2 | 1.71 | 0.317 | 1.45 | 3.01 | 2.6 | 0.767 | 1.29 | 0.367 | 0.433 | 0.215 | 0.195 | 0.924 | 0.473
12 | ATATGTAGGTTATCGCGTCATTCAGTTTGCGCAT | 0.694 | 1.01 | 0.372 | 1.1 | 0.647 | 3.31 | 3.86 | 3.94 | 1.41 | 3.08 | 7.52 | 6.92 | 1.88 | 2.41 | 0.975 | 0.655 | 0.292 | 0.918 | 0.606 | 0.976
13 | CGAACTAGGTCAGGGACAGTGAATCTCCGCACGC | 1.19 | 0.726 | -0.107 | 0.458 | -0.639 | 3.59 | 5.89 | 4.71 | 2.38 | 4.17 | 7.43 | 7.24 | 1.27 | 0.491 | 0.781 | 0.326 | -0.0952 | 0.867 | -0.305 | 3.18
14 | TCTTGTAGATCAATAGAGATTAAGAAAGTGCGCT | -0.285 | 0.252 | -0.543 | -0.171 | -0.122 | -0.000927 | 0.302 | 1.34 | 2.5 | 2.08 | 1.45 | 0.39 | 0.292 | 1.02 | -0.0923 | 0.374 | 0.261 | -0.0638 | 0.076 | -0.192
15 | CGCCCAAGGTCAATGCTAGGTCAGTGAAAGCATT | 6.51 | 5.61 | 2.46 | 4.24 | 0.667 | 4.93 | 4.07 | 4.33 | 1.03 | 3.08 | 2.79 | 3.47 | -0.141 | -0.36 | 5.9 | 4.68 | 1.04 | 6.04 | 0.81 | 5.09

— the supplement of paper PMC6555819
